Measured values reported in the supplement of paper PMC9433436.
± gives the standard deviation of the averaged measurements. The full ranking holds about 4,100 sequences; the median of “relative kcat/Km (krel) vs genomic leader AAAGAU” is about 1.7, and the highest 2% start at about 6.5. The sample holds the highest values, similar sequences and a random draw of the others, so the mix is not that of the screen.

Target: T1, E. coli RNase P holoenzyme (M1 P RNA + rnpA protein) (UniProt P0A7Y8)
T1 sequence: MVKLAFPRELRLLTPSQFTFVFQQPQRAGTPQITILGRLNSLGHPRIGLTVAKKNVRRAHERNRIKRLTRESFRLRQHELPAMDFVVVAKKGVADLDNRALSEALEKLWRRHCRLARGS
Assay: relative kcat/Km (krel) vs genomic leader AAAGAU (relative (reference leader = 1)); higher = faster RNase P cleavage
Procedure: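 HTS-Kin: a pool of ptRNA-Met (21C construct) with all 4096 combinations of 5' leader nucleotides N(-6) to N(-1) was processed in vitro by E. coli RNase P (P RNA + rnpA/C5 protein) under multiple-turnover conditions at 37 C, pH 8, 17.5 mM MgCl2. Residual substrate was Illumina-sequenced at several fractions reacted, and relative kcat/Km (krel) was computed by internal competition kinetics, calibrated to the genomic leader (AAAGAU = 1). The listed hexamer is the varied N(-6)..N(-1) leader (DNA letters), and it sits between a fixed 5' stem-loop flank (GCAUGCACGAAAGUGCGUGCUAUGAA) and the mature tRNA-Met starting GGCUACGUAGCUCAGUUGG. Two technical replicates are averaged.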

[1] = fraction of substrate reacted: ~9-10% (9.79% repeat 1, 9.1% repeat 2)
[2] = fraction of substrate reacted: ~13-16% (15.68% repeat 1, 13.17% repeat 2)
[3] = fraction of substrate reacted: ~26-29% (28.66% repeat 1, 26.4% repeat 2)

| Sequence | relative kcat/Km [1] | relative kcat/Km [2] | relative kcat/Km [3] |
| --- | --- | --- | --- |
| ACGGGT | – | – | 1.35 ± 0.62 |
| ACGCTA | 1.05 ± 0.29 | 0.572 ± 0.17 | 1.74 ± 0.51 |
| TGTCAA | 3.03 ± 1.6 | 3.56 ± 0.18 | 5.75 ± 2.1 |
| TTCCGG | 1.74 ± 1.5 | 0.738 ± 0.38 | 1.68 ± 0.19 |
| CACGAT | 1.78 ± 0.53 | 2.22 ± 0.33 | 3.42 ± 1.1 |
| CCTCCT | 2.08 ± 1.7 | 1.23 ± 0.17 | 1.29 ± 0.79 |
| TCTTCA | 2.36 ± 1.3 | 1.88 ± 0.27 | 2.49 ± 0.68 |
| TCCCTA | 3.22 ± 1.7 | 3.63 ± 0.34 | 4.34 ± 1.6 |
| TCATCG | 1.66 ± 1.1 | 0.943 ± 0.074 | 1.96 ± 0.15 |
| AAACGA | 2.12 ± 0.92 | 1.89 ± 0.67 | 2.21 ± 0.41 |
| TAGGGA | 0.803 ± 0.65 | – | – |
| ACATCG | 1.31 ± 1.1 | – | 1.61 ± 0.095 |
| GGCAAT | 1.76 ± 0.086 | 1.558 ± 0.015 | 3.04 ± 1.2 |
| CCCGAA | 2.83 ± 1.5 | 4.35 ± 1.8 | 6.76 ± 2.5 |
| AGTCAC | 4.5 ± 2.3 | 4.987 ± 0.032 | 7.1 ± 2.9 |
| GGACGG | – | – | 0.782 ± 0.17 |
| ATAGTC | 1.61 ± 0.89 | 1.42 ± 1 | 1.68 ± 0.75 |
| ACCTAT | 3.74 ± 1.7 | 4.66 ± 0.24 | 6.39 ± 2.5 |
| TACTGT | 0.799 ± 0.45 | 1.56 ± 1.4 | 1.19 ± 0.64 |
| CGCAAT | 1.86 ± 0.36 | 2.82 ± 1.1 | 4.14 ± 1.8 |
| TCATAC | 4.3 ± 0.51 | 5.72 ± 0.91 | 7.38 ± 3 |
| GTCCGC | 3.94 ± 0.68 | 5.24 ± 1.4 | 8 ± 3.3 |
| CTCTCG | 1.91 ± 1.5 | 1.68 ± 0.37 | 3.31 ± 0.37 |
| GTCTCC | 4.62 ± 1.7 | 6.15 ± 0.65 | 8.17 ± 3.2 |
| CTGACC | – | 0.599 ± 0.52 | 1.2 ± 0.63 |

| Sequence | relative kcat/Km [1] | relative kcat/Km [2] | relative kcat/Km [3] |
| --- | --- | --- | --- |
| ATCGGA | 0.168 ± 0.15 | 0.728 ± 0.66 | 1.28 ± 1.1 |
| AGAGAG | – | – | 1.16 ± 0.33 |
| TAATGG | 0.461 ± 0.18 | – | – |
| TCAGCT | 1.54 ± 0.23 | 0.491 ± 0.47 | 1.24 ± 0.075 |
| CTATAT | 4.48 ± 1.6 | 5.55 ± 0.85 | 7.37 ± 2.9 |
| AAATCA | 1.55 ± 0.36 | 1.42 ± 0.17 | 1.8 ± 0.46 |
| ATCTTC | 3.23 ± 1.1 | 4.36 ± 0.71 | 6.11 ± 2.2 |
| GGCTCC | 2.56 ± 0.54 | 1.96 ± 0.23 | 2.25 ± 0.7 |
| ATCTCG | 2.52 ± 2 | 2.14 ± 0.37 | 3.55 ± 1.2 |
| GTCGAT | 1.85 ± 0.87 | 2.87 ± 0.49 | 3.7 ± 1.3 |
| TGTGAA | 2.72 ± 0.39 | 2.92 ± 0.98 | 3.58 ± 1.9 |
| ACCTAG | 2.77 ± 2.8 | 2.93 ± 0.56 | 4.27 ± 0.99 |
| CCAGAC | 2.22 ± 0.29 | 2.1 ± 1.1 | 3.22 ± 0.77 |
| GCGTCC | 1.32 ± 0.099 | 1.73 ± 0.52 | 2.64 ± 0.41 |
| GGGATA | – | 0.415 ± 0.34 | – |
| ATCATT | 3.39 ± 1.4 | 4.551 ± 0.032 | 6.49 ± 2.6 |
| ACCCAA | 2.3 ± 0.84 | 2.69 ± 0.25 | 4.83 ± 1.9 |
| TGCTAG | 1.97 ± 1.5 | 1.376 ± 0.0054 | 2.44 ± 0.12 |
| TATTCT | 3.27 ± 1.2 | 4.15 ± 0.4 | 5.78 ± 2.3 |
| TTTTCC | 2.77 ± 1.4 | 2.75 ± 0.3 | 3.22 ± 0.98 |
| GTTTTA | 2.83 ± 1.7 | 2.56 ± 0.17 | 3.52 ± 1 |
| TTATAA | 3.65 ± 1.4 | 4.53 ± 0.46 | 6.51 ± 2.4 |
| TGAACT | 1.41 ± 0.67 | 1.85 ± 0.71 | 2.58 ± 0.76 |
| TATCAT | 4.22 ± 1.9 | 5.02 ± 0.57 | 7.37 ± 3.5 |
| ACAGAG | – | 0.878 ± 0.38 | 1.94 ± 0.09 |
